40 compounds from PubChem BioAssay (EPA / NIEHS) can be followed below.

The source made the active and inactive calls. The calls were made as follows: active = hit-call score of the fitted dose curve at least 0.9, where 1 is the maximum; inactive = score below 0.9.

This assay in a line: ATG_BRE_CIS: Attagene CIS-FACTORIAL HepG2 Assay for human Bone Morphogenetic Protein (BMP) Response Element (BRE) (AID 2282933). The following applies: HepG2 BMP response element reporter, Attagene transcription factor profiling; actives raise or lower the signal. On the procedure: ATG_CIS is a cell-based, multiplexed-readout assay that uses HepG2, a human liver cell line, with measurements taken at 24 hours after chemical dosing in a 24-well plate.ATG_BRE_CIS is one of 52 assay component(s) measured or calculated from the ATG_CIS assay. It is designed to make measurements of mRNA induction, a form of inducible reporter, as detected with fluorescence intensity signals by Reverse transcription polymerase chain reaction (RT-PCR) and Capillary electrophoresis technology.Data from the assay component ATG_BRE_CIS was analyzed into 1 assay endpoint. This assay endpoint, ATG_BRE_CIS, was analyzed with bidirectional fitting relative to DMSO as the negative control and baseline of activity. Using a type of inducible reporter, measures of mRNA for gain or loss-of-signal activity can be used to understand the reporter gene at the transcription factor-level as they relate to the gene SMAD1. Furthermore, this assay endpoint can be referred to as a primary readout, because this assay has produced multiple assay endpoints where this one serves a reporter gene function. To generalize the intended target to other relatable targets, this assay endpoint is annotated to the dna binding intended target family, where the subfamily is Smad protein.
Human liver HepG2 cells are transiently transfected with multiple reporter transcription units (MRTUs) in 6-well plates using FuGene 6 reagent (Roche; 3 ml FuGene/1 mg DNA). The MRTU constructs are regulated by a cis-regulating element (promoter). […] A major difference between the CIS and TRANS system is that in CIS activities of endogenous TFs are measured, whereas the TRANS assay evaluates changes in activities of exogenous, chimeric NR-Gal4 proteins. […] At the end of 24 hour incubation, total RNA was isolated using TriZol reagent (Invitrogen). The isolated RNA is then reverse-transcribed using oligo(dT) primer and Mo-MLV reverse transcriptase (Invitrogen) with DNAse I (Ambion) treatment for 30 min. The one-tenth of the produced cDNA was amplified by PCR using Taq DNA polymerase (Invitrogen) and two reporter sequence-specific primers. The PCR products were fluorescently labeled by primer extension with 6-arboxyfluorescein (6-FAM) 5'-labeled reporter sequence-specific primer (2 min at 95 C, 20 s at 68 C and 10 min at 72 C) and these products were digested with 5U of HpaI (New England Biolabs) for 2h at 37 C. The fragments were purified using Qiaquick PCR columns (Qiagen), analyzed on an ABI 3130xL genetic analyzer (Applied Biosystems) with peak positions identified by using a set of X-rhodamine (ROX)-labeled MapMarker1000 molecular weight standards (BioVentures). The raw capillary electrophoresis data was processed using Attagraph software (Attagene).
Consider `CCC1(c2ccccc2)C(=O)NCNC1=O`, for which the compound was called inactive. On the same count and under the same terms, the same measure for `O=Cc1ccccc1S(=O)(=O)O`: “inactive”; for `CC1(C)C2=CCCC(C)(C)[C@]23CC[C@H]1C3`: “inactive”; for `CCc1ccc(O)c(OC)c1`: “inactive”. With `OC[C@H]1O[C@@H]2O[C@H]3[C@H](O)[C@@H](O)[C@@H](O[C@H]4[C@H](O)[C@@H](O)[C@@H](O[C@H]5[C@H](O)[C@@H](O)[C@@H](O[C@H]6[C@H](O)[C@@H](O)[C@@H](O[C@H]7[C@H](O)[C@@H](O)[C@@H](O[C@H]8[C@H](O)[C@@H](O)[C@@H](O[C@H]9[C@H](O)[C@@H](O)[C@@H](O[C@H]1[C@H](O)[C@H]2O)O[C@@H]9CO)O[C@@H]8CO)O[C@@H]7CO)O[C@@H]6CO)O[C@@H]5CO)O[C@@H]4CO)O[C@@H]3CO`, the call was inactive. Turning to `C[C@@H]1CCN(C(=O)[C@H](CCCN=C(N)N)NS(=O)(=O)c2cccc3c2NC[C@H](C)C3)[C@@H](C(=O)O)C1`, the call was inactive. For `CC1=NN(c2ccc(S(=O)(=O)O)cc2)C(=O)C1`, the compound was classed as inactive. `O=C(Nc1ccc2c(c1)Cc1ccccc1-2)C(F)(F)F`: the call was inactive. On the same count and under the same terms, the value for `CCCCCCC(C)(C)S` was “inactive”; that for `O=C1c2ccccc2C(=O)c2c(O)ccc(O)c21` was “inactive”. Consider `CN(C)C(=O)Nc1ccc(Oc2ccc(Cl)cc2)cc1`, for which the AC50 (in general, the concentration at which the activity in the assay is half-maximal) is 113 µM (active). For `O=C(CS)OCCOC(=O)CS`, the outcome was inactive. Take `CC(C)CCCCCCc1ccc(OCCOCCO)cc1`: the compound was called inactive. On the same count and under the same terms, the value for `CC(=O)c1ccccn1` was “inactive”; that for `CC[N+](C)(CC)CC` was “inactive”.

`CC(=O)c1c(C)c([N+](=O)[O-])c(C(C)(C)C)c([N+](=O)[O-])c1C`: the compound was called inactive. For `O=P(O)(O)O`, the call was inactive. As for `Clc1ccc(C(c2ccccc2Cl)C(Cl)Cl)cc1` (stereo not given), the compound was called inactive. `C1CCOC1`: the call was inactive. For `Nc1ccc2cc(S(=O)(=O)O)cc(O)c2c1N=Nc1ccccc1C(F)(F)F`, the outcome was inactive. Regarding `CCCCC1(COC(=O)CCC(=O)O)C(=O)N(c2ccccc2)N(c2ccccc2)C1=O`, the result was inactive. Regarding `CC(C)CCCCCCCCCCCCCCC(=O)O`, the compound was called inactive. The same measure, in the same setting: the same measure for `O=C(CC(=O)c1ccccc1)c1ccccc1`: “inactive”; for `CCCN(CCC)S(=O)(=O)c1ccc(C(=O)O)cc1`: “inactive”.

In the case of `CCC1(C)NC(=O)NC1=O` (stereo not given), the call was inactive. In the case of `CN(C)CCOC(C)(c1ccccc1)c1ccccn1` (stereo not given), the compound was called inactive.

Take `CCCC(C)=O`: the result was inactive. `Cc1ncc[nH]1`: the result was inactive. For the compound `CCCCCCC(C)Nc1ccc(Nc2ccccc2)cc1` (stereo not given), the AC50 is 50.5 µM (active). As to `C=Cc1ccc(C(C)(C)C)cc1`, the call was inactive. Consider `IC(I)I`, for which the compound was called inactive.

Take `CS(=O)(=O)OCCCCOS(C)(=O)=O`: the result was inactive.

For `CC=CC=CCOC(=O)C(C)C`, the compound was classed as inactive. On to `CCCCCCCCCCCCN1CCCCCC1=O`, for which the AC50 was 16.4 µM (active).

On to `[O-]n1ccccc1=S.[O-]n1ccccc1=S.[Zn+2]`, for which the call was inactive. As for `CCCCCCCC/C=C\CCCCCCCC(=O)OCC`, the compound was classed as inactive. As to `COC(C)(C)CCO`, the result was inactive. Still for that read-out and setting: the same measure for `COCCc1ccc(OCC(O)CNC(C)C)cc1` (stereo not given): “inactive”; for `CCCOCCO`: “inactive”; for `CC(=O)O[C@@H]1CC2CCC1(C)C2(C)C` (stereo not given in full): “inactive”.
